# According to the supplement of paper PMC10981050:
# “And” between values parts separate entries of the source, which are not always exact repeats. Equal values may be shown once. Where a name gives a salt, the structure may show the parent alone.
# Legend:
# Experiment in all cases: cell viability relative to vehicle control; higher = less cytotoxic
# Conditions in all cases: 10 µM
# [1] = system: K562
# In short: (§1)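 Four leukaemia lines, as CRISPR-edited mutant clones and isogenic wild-type clones, were tested against Selleck bioactive, kinase and epigenetic probe libraries after removal of identity-inconsistent compounds. Cells were exposed to a single 10 µM dose for 48 h, and CellTiter-Glo luminescence was then read. Viability was calculated relative to the on-plate vehicle control.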
# [2] = system: MARIMO
# In short: as §1
# [3] = system: MOLM14
# In short: as §1
# [4] = system: OCI-AML2
# In short: as §1
SMILES,cell viability ([1]; SRSF2 genotype: SRSF2 P95H/wt),cell viability ([1]; SRSF2 genotype: SRSF2 wt/wt),cell viability ([2]; SRSF2 genotype: SRSF2 P95H/wt),cell viability ([2]; SRSF2 genotype: SRSF2 wt/wt),cell viability ([3]; SRSF2 genotype: SRSF2 P95H/wt),cell viability ([3]; SRSF2 genotype: SRSF2 wt/wt),cell viability ([4]; SRSF2 genotype: P95H/wt),cell viability ([4]; SRSF2 genotype: wt/wt)
CCCC(C)NC(=O)c1ccc(Cl)c(Cl)c1 (stereo not given),101% and 97.6%,105%,90.5%,96.2%,112%,103%,96%,96.8%
CC(C)C(C)C(O)C(O)C(C)C1CCC2C3COC(=O)C4CC(O)C(O)CC4(C)C3CCC12C (stereo not given) [Brassinolide],98.5% and 94.6%,99.3%,107%,115%,95.8%,103%,120%,103%
CN1CCN(c2ccc3nc(-c4c(N)c5c(F)cccc5[nH]c4=O)[nH]c3c2)CC1 [Dovitinib (TKI258) Lactate],5.06% and 10.2%,8.08%,9.85%,12%,0.28%,0.3%,0.28%,0.65%
O=S(=O)(NC1CCCCC1)c1ccc2c(c1)C(=NO)c1cc(S(=O)(=O)NC3CCCCC3)ccc1-2,80.3% and 92.9%,92.3%,4.08%,57.4%,11.1%,70.7%,0.52%,0.59%
CC(C)NC(=O)COc1cccc(-c2nc(Nc3ccc4[nH]ncc4c3)c3ccccc3n2)c1,73.5% and 97.8%,84.7%,68.6%,72.4%,93.6%,89.8%,110%,87.8%
CCOc1ccccc1OCCN[C@H](C)Cc1ccc(OC)c(S(N)(=O)=O)c1 [Tamsulosin hydrochloride],102% and 97.9%,98.3%,96.9%,107%,98.5%,103%,92.7%,104%
CCN1CCN(Cc2ccc(-c3cc4c(N[C@H](C)c5ccccc5)ncnc4[nH]3)cc2)CC1,3.36% and 7.86%,8.31%,52.9%,58.4%,12.6%,11.8%,13.8%,23%
CCCCCCCCCC(=O)N[C@@H](Cc1c[nH]c2ccccc12)C(=O)N[C@H](CC(N)=O)C(=O)N[C@@H](CC(=O)O)C(=O)N[C@@H]1C(=O)NCC(=O)N[C@@H](CCCN)C(=O)N[C@@H](CC(=O)O)C(=O)N[C@H](C)C(=O)N[C@@H](CC(=O)O)C(=O)NCC(=O)N[C@H](CO)C(=O)N[C@@H]([C@H](C)CC(=O)O)C(=O)N[C@@H](CC(=O)c2ccccc2N)C(=O)O[C@@H]1C [Daptomycin],94.1% and 95.3%,95%,94%,103%,99%,96.5%,96%,103%
"CC(=O)C1=C(O)C=C2Oc3c(C(C)=O)c(O)c(C)c(O)c3C2(C)C1=O (single isomer, unassigned; (+)) [(+)-Usniacin (D-Usnic acid)]",98.5% and 99.9%,97.7%,95.4%,106%,95%,99%,90.8%,98.9%
CC12CC3CC(C)(C1)CC(N)(C3)C2 [Memantine hydrochloride (Namenda)],101% and 93.1%,93.6%,88.7%,98.8%,89.7%,101%,90.3%,103%
